Assay outcomes from PubChem.
Vaccinia mCherry: inhibitors of vaccinia virus infection (mCherry reporter signal). Vaccinia virus mCherry reporter infection, fluorescence. Potency, µM (top dose mostly 36.5 µM), for the others: at the top dose activity change, negative = inhibition, usual class: inhibitors. hit rate 0.63% among 310,000. AID 720579; calls by dose curve; tested in A549 cells; note: potency is the fitted concentration of half-maximal effect; nearly all actives have a fitted effect of over 35% in size
HCV inhibitor: blocks hepatitis C virus; hit rate 3.4% among 340,000; Potency, µM (doses to about 41.8 µM), without a hit: at the top dose activity change, negative = inhibition, hits mostly inhibitors; Huh7.5.1 HCVcc-Cre infection, luciferase reporter, 44 h; note: potency is the fitted concentration of half-maximal effect
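Reporter virus HCVcc-Cre (~0.5 moi) infects cells exposed to compound; seeding density 1,000 cells/well with 4 h settling beforehand. Luminescence, 15 sec read, taken 44 h post-infection following a 15 min RT substrate incubation.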
FMDV inh: antivirals against foot and mouth disease virus | FMDV antiviral cell-based qHTS | Potency, µM (top dose mostly 57.9 µM), without a hit: at the highest dose activity change, negative = inhibition, most hits filed as inhibitors | hit rate 1.2% among 410,000; calls by dose curve; tested in HEK293T cells; note: read-out not given here; potency is the fitted concentration of half-maximal effect; nearly all actives have a fitted effect of over 45% in size
Vaccinia Venus: inhibitors of vaccinia virus (Venus reporter); Vaccinia virus Venus reporter expression, fluorescence; Potency, µM (series often up to 36.5 µM), inactives show at the highest dose activity change, negative = inhibition, usual class: inhibitors; hit rate 0.46% among 330,000; AID 720580; calls by dose curve; tested in A549 cells; note: potency is the fitted concentration of half-maximal effect; nearly all actives have a fitted effect of over 30% in size
Giardia FBPA inh: Giardia lamblia aldolase inhibition; AID 2451; A8B2U2; Potency, µM (doses to about 59.6 µM), without a hit: at the top dose activity, negative = inhibition, usual class: inhibitors; hit rate 0.71% among 290,000; purified Giardia FBPA; note: potency is the fitted concentration of half-maximal effect; nearly all actives have a fitted effect of over 55% in size
Target sequence (A8B2U2 whole entry, looked up): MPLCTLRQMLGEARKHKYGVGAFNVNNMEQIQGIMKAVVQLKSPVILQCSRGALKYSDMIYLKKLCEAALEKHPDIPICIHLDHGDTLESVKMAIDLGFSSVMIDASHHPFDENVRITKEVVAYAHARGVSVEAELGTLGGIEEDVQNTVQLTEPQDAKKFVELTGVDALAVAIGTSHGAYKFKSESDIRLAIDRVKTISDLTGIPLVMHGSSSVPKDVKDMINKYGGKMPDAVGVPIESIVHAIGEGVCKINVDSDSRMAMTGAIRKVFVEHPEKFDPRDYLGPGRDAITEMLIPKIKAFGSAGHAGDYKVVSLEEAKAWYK
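Giardia FBPA (40 nM reagent) was preincubated 10 min at RT with compound (up to 57.5 uM final), then substrate plus GAPDH/TPI/NAD/arsenate coupling system with diaphorase/resazurin was added; resorufin fluorescence (525/598 nm) was read after 20 min.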
HCMV antiviral: human cytomegalovirus inhibition; hit rate 4.5% among 410,000; activity change, negative = inhibition, % at 57.5 µM; HFF cells, HCMV-luciferase reporter, 72 h; stronger effect = lower value; in the data active = activity change below about -60%; inconclusive = no clear call, values can overlap the other calls; inactive = above about -39%
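Compounds were evaluated in HFFs infected with an HCMV luciferase reporter virus (MOI 1 PFU/cell). Luciferase in lysates collected 72 h post infection served as the replication measure.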
* marks the source's active call; other numbers are inactive results; i = inactive; u = inconclusive; x = no result shown; ! = a repeat was not active; [ ] = dose if it differs, or a comment. In the library only some 7.5% were active in any assay of this set; here they are far more common. Unless noted, calls come from the whole dose curve; as a rule, active = well fitted curve in the direction sought with a large enough effect; inconclusive = small, poorly fitted or top-dose-only effect, or another doubt; inactive = no such curve, though single readings can be large; an effect the other way counts as inactive or inconclusive. % is set by controls: 0 for no effect and ±100 for the full control effect.

SMILES	Vaccinia mCherry	HCV inhibitor	FMDV inh	Vaccinia Venus	Giardia FBPA inh	HCMV antiviral
CCOC(=O)c1c(C)oc2nc(C)nc(NCc3ccc(OC)cc3)c12	-10.3%	x	7.2%	-11.2%	x	-1.2
O=c1c2cc(Br)ccc2[nH]c(=S)n1Cc1cccnc1	1.2%	0.7%	-4.2%	3.7%	-1.1%	-18.5
O=[N+]([O-])c1cccc(S(=O)(=O)/N=C(/Nc2ccccc2)c2ccccc2)c1	i	2.9%	-12.1%	-6.5%	x	-5.1
COc1ccccc1NC(C)C(=O)c1c[nH]c2ccccc12 (stereo not drawn)	i	x	x	-10.3%	x	x
COc1ccc(-c2nc3c4ccccc4n(CC(=O)Nc4cc(F)ccc4F)c(=O)n3n2)cc1	1.8%	x	1.2%	1.8%	x	50.3
Cc1ccc(NC(=O)NCC2CCN(Cc3cccc(Cl)c3)CC2)c(Cl)c1	x	12.6µM*	-17.8%	x	4.0%	-65.5*
O=C(Nc1nc(-c2ccc(F)cc2)cs1)C1CCN(C(=O)c2ccc(F)cc2)CC1	u	u	11.2µM*	u	x	-79.9*
CCOC(=O)c1ccc(N2CCN(c3cccc(Cl)c3)CC2)c(NC(=O)Nc2ccc(OC)cc2OC)c1	-8.0%	x	-26.6%	-2.5%	x	41.7
Cc1ccc(NC(=O)c2ccc(OCc3c(C)noc3C)cc2)cc1	x	x	x	x	-1.2%	-8.0
Cc1ccc(NC(=O)NCC2CCN(Cc3cccc(Cl)c3)CC2)cc1Cl	u	-23.5%	u	-22.6%	1.1%	-92.5*!
Cc1cccnc1CNC(=O)C1CCC(=O)N(CCc2cccc(F)c2)C1 (stereo not drawn)	x	-0.5%	10.9%	x	1.7%	-15.7
O=[N+]([O-])c1ccc(Oc2cccnc2)c([N+](=O)[O-])c1	-2.9%	u	31.6µM*	u	x	2.2
CC(C)c1ccc(NC(=O)c2cc3c(s2)-c2ccccc2SC3)cc1	-6.1%	x	-1.9%	-12.8%	x	u
CN1CCN(C2=Nc3ccccc3Sc3ccc(Cl)cc32)CC1	-8.0%	x	10.4%	-27.4%	x	x
O=C(CC1(O)C(=O)N(CCc2ccccc2)c2ccccc21)c1ccccn1 (stereo not drawn)	-3.3%	12.9%	11.4%	-2.7%	-1.0%	-21.7
Cc1cc(NS(=O)(=O)c2ccc(NC(=O)c3ccc([N+](=O)[O-])s3)cc2)nc(C)n1	u	u	69.9%	u	x	-96.7*
CCN(CC)CCCNC(=O)c1sc2ncn(CC(=O)Nc3ccc(C)c(Cl)c3)c(=O)c2c1C	8.9%	14.1µM*	-8.3%	-21.3%	0.7%	-63.2*
Cc1ccccc1C(=O)O/N=C(\N)c1ccccc1	0.3%	u	11.2µM*	-2.0%	-4.0%	84.8
CCc1c(C)nc2ccc(Br)cc2c1SCCC#N	i	u	u	-4.3%	-0.3%	-83.5*
COc1ccc(C(=O)NCc2nnc(SC)n2-c2ccccc2C)c(OC)c1OC	-9.0%	x	-17.7%	10.3%	x	x
Cc1cc(C)n(-c2nc3ccccc3nc2N2CCC(C)CC2)n1	x	-4.4%	-19.5%	x	7.6%	-6.5
Cc1ccc(-c2c[n+](CC(=O)Nc3cc(=O)n(C)c(=O)n3C)c3n2CCC3)cc1	i	9.0%	0.0%	-7.4%	-0.2%	-68.2*
Cc1ccc(-n2ncc3c(N4CCCCC4)ncnc32)cc1	-13.3%	x	u	-0.8%	x	-100.5*
O=C(c1cnccn1)N1CCC2(CCCN(Cc3ccncc3)C2)CC1	x	x	-8.8%	x	2.3%	x
Cc1ccc(NC(=O)c2cccc(OCc3c(C)noc3C)c2)cc1	-20.9%	u	9.9%	-14.6%	-0.9%	12.1
SMILES	Vaccinia mCherry	HCV inhibitor	FMDV inh	Vaccinia Venus	Giardia FBPA inh	HCMV antiviral
Cc1ccc(-n2nc3c(c2NC(=O)CC(C)C)CS(=O)(=O)C3)c(C)c1	x	4.6%	2.9%	x	9.7%	3.8
COc1cccc(-n2ccnc2SCC(=O)Nc2ccccc2F)c1	-4.5%	-4.8%	1.1%	-8.2%	-1.0%	-5.6
CC1=C(C(=O)Nc2ccccc2)C(c2ccc[nH]2)n2ncnc2N1 (stereo not drawn)	-6.4%	x	0.0%	2.4%	x	u
COc1ccccc1OCC(=O)Nc1nc(-c2ccc(S(=O)(=O)N3CCOCC3)cc2)cs1	x	15.8µM*	u	u	x	-26.5
O=C(Cn1cnc2c(oc3nc4c(cc32)CCCC4)c1=O)Nc1cccc(Cl)c1	-10.9%	25.1µM*	11.2%	-14.4%	x	34.0
COc1ccc(C(=O)Nc2cc(OC)c(NC(=O)Nc3ccccc3)cc2OC)cc1	-26.2%	x	-10.9%	-20.8%	x	-3.4
CNC(=O)COC(=O)c1ccccc1C(=O)c1ccc(Cl)c([N+](=O)[O-])c1	u	u	u	u	-11.9%	-99.9*
O=C(Nc1ccc2oc(-c3cccnc3)nc2c1)c1ccc(-c2cccc(OC(F)(F)F)c2)o1	-2.8%	x	u	-18.7%	x	-82.0*
Cc1cc(=O)[nH]c(SCC(=O)Nc2nc(-c3ccccc3)cs2)n1	-8.0%	1.6%	-29.4%	11.4%	12.1%	61.1
CN(C)c1cccc2c1c(NC(=O)c1ccc(Cl)cc1)nn2C	u	u	2.6%	-1.3%	17.7µM*	40.3
CCOC(=O)c1ccc(NC(=O)CCC(=O)N2Cc3ccccc3Oc3ncccc32)cc1	-15.7%	x	-26.5%	-20.4%	x	-16.0
CCc1nc2c(c(=O)c3ccccc3n2C)c(=O)n1C1CCCCCC1	-10.9%	u	-8.1%	u	1.7%	-63.1*
CCC(CO)Oc1cc(NC(=O)c2ccc([N+](=O)[O-])cc2)c2ncn(C(C)C)c2c1 (stereo not drawn)	-21.2%	-21.1%	-23.2%	-10.7%	x	-0.7
Cc1sc2ncnc(N/N=C/c3ccccc3O)c2c1C	3.55µM*	u	30.1%	u	u	-100.5*
NC(=O)c1nsc(C(=O)N(Cc2ccco2)C(C(=O)NCc2ccc(F)cc2)c2ccc(O)cc2)c1N (stereo not drawn)	-15.2%	-24.9%	-1.3%	-6.1%	0.3%	-28.9
O=C(O)c1ccc2nc(-c3ccco3)c(-c3ccco3)nc2c1	-6.1%	-10.1%	11.8%	-2.1%	6.29µM*	-4.9
CCCCc1nnc(SCC(=O)NC2CCCCC2)n1C	-13.2%	16.3%	-4.2%	-6.2%	5.4%	5.9
O=C(CSc1nccn1-c1ccc(F)cc1)Nc1ccc(OC(F)(F)F)cc1	i	x	-17.8%	-18.1%	x	-68.3*
CCOc1ccc(S(=O)(=O)NCc2ccncc2)cc1NC(=O)c1ccccc1F	i	u	32.0%	-20.4%	x	u
